# Assay outcomes: PubChem, National Center for Advancing Translational Sciences (NCATS)
# Rows were chosen to be rich in hits. Some 1.7% of all compounds tested hit in one or more screens of this group.
# HEK293 tox: qHTS of GLP-1 Receptor Inverse Agonists: Cytotox Screen; AID 624418, 2012; Potency, µM (titrated, usually from 38.3 µM), without a hit: at the top dose activity change, negative = inhibition, usual class: inhibitors; HEK293 cAMP-luciferase reporter cells, luminescence, 24 h; 410,000 tested, 0.13% active;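 further: loss of luciferase light is scored as toxicity; on the % scale 0 is the no-effect control and ±100 the full control effect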
#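 To flag toxic compounds, the library was rerun on cells for 24 hr at 37 deg C and 5% CO2. Viability-linked luminescence was captured 12 min after adding luciferase detection reagent.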
# PTHR1 ag: qHTS for PTHR1 Agonists: Primary Screen | Parathyroid hormone/parathyroid hormone-related peptide receptor (Homo sapiens), Q03431 | HEK293 GP2 PTHR1 cells, GloSensor cAMP luminescence, 1 h | Potency, µM (doses to about 115 µM), for inactives: top-dose activation, usual class: activators | 410,000 tested, 0.075% active; further: nearly all actives have a fitted effect of over 55% in size
# Target sequence (Q03431 whole entry, looked up): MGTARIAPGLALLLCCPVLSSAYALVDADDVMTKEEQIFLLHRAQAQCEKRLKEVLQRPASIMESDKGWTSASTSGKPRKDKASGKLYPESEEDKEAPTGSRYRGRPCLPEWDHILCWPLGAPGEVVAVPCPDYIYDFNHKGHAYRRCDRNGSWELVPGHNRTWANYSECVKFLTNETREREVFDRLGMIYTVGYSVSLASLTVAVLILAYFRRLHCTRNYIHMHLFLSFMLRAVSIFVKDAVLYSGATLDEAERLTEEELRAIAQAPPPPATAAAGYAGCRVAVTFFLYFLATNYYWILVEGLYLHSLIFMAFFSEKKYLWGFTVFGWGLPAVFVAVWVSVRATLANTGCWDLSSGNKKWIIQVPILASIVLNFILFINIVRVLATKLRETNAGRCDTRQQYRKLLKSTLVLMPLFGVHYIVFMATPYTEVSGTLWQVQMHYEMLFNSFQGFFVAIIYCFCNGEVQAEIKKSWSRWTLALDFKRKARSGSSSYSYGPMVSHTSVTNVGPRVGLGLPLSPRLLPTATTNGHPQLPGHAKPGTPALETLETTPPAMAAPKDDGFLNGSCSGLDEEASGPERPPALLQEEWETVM
#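 HEK-293-derived GP2 cells expressing PTHR1 and a GloSensor cAMP reporter, 3,000/well, plated overnight, given luciferin plus IBMX (each 0.5 mM as added) for 1 h at 37 °C, then compound for 1 h at 37 °C. Luminescence was read after 15 min at room temperature.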
# GLP-1R agonist: qHTS of GLP-1 Receptor Agonists; Glucagon-like peptide 1 receptor (Homo sapiens), P43220; HEK293 GLP-1R CRE-luciferase, luminescence, 4-6 h; cells express a hypersensitive GLP-1R form; Potency, µM (series often up to 45.6 µM), for inactives: at the highest dose activation, hits mostly activators; 380,000 tested, 0.007% active; AID 624172, 2012; further: % of control where 0% means no effect
# GLP1R inv ag: qHTS of GLP-1 Receptor Inverse Agonists (Inhibition Mode); Glucagon-like peptide 1 receptor (Homo sapiens), P43220; HEK293 GLP-1R CRE-luciferase, luminescence, 24 h; GLP-1R form is constitutively active; Potency, µM (highest dose often 38.3 µM), without a hit: at the top dose activity change, negative = inhibition, usual class: inhibitors; 410,000 tested, 1.6% active; further: on the % scale 0 is the no-effect control and ±100 the full control effect; nearly all actives have a fitted effect of over 55% in size
#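 Seeding at 200 cells/uL, 12 h culture, 24 hr compound treatment, then luciferase reagent and a luminescence read; cells are HEK293 stably expressing a constitutively active GLP-1R plus cAMP-responsive luciferase.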
# * = called active by the depositor; i = inactive; ? = inconclusive; · = no result shown; [ ] = another dose, or the depositor's remark. The call rests on the fitted dose curve; in most records, active means well fitted curve in the direction sought with a large enough effect; inconclusive means small, poorly fitted or top-dose-only effect, or another doubt; inactive means no such curve, though single readings can be large; an effect the other way counts as inactive or inconclusive. Potency means the concentration at half of the fitted maximal effect.
SMILES,HEK293 tox,PTHR1 ag,GLP-1R agonist,GLP1R inv ag
CC(O)(c1ccccc1)C(C(c1ccccc1)N1CCOCC1)N1CCOCC1 (configuration not stated),-0.8%,i,-9.0%,8.4%
CC(C)(C)c1ccc(Cn2c(=O)cnc3ccccc32)cc1,?,-30.5%,7.5%,5.01µM*
O=C(NCC(c1ccco1)N1CCCC1)c1ccc(Cl)cc1 (configuration not stated),-10.5%,i,-8.8%,?
CC(C)NCC(O)Cn1c2c(c3ccccc31)CCc1c-2cnn1-c1ccccc1 (configuration not stated),?,-11.1%,-36.4%,10µM*
N#Cc1c(N2CCN(c3ccc(F)cc3)CC2)nc(N)c2c(N)nc3c(c12)CC(=O)N3C1CC1,-13.7%,i,0.4%,2.2%
O=C1C=CC(=O)N1CCNc1ncc(C(F)(F)F)cc1Cl,?,-29.5%,5.9%,11.2µM*
CC(C)(S)C(=O)NC(CS)C(=O)O (configuration not stated),·,·,-0.1%,·
O=C(C1=C[C@@H](c2ccc(C(F)(F)F)cc2)C[C@@H](OCc2ccc(CO)cc2)O1)N1CCN(Cc2ccc3c(c2)OCO3)CC1,-1.9%,-28.9%,-2.4%,-15.5%
CCC(C)n1c(SCc2ccc(C(C)(C)C)cc2)nc2ccsc2c1=O (configuration not stated),19.7%,-2.1%,·,0.9%
CN1CCC(N(C)S(=O)(=O)c2ccc(NC(=O)COc3ccc(Br)cc3Cl)cc2)CC1,?,?,-8.1%,2µM*
CCOc1cc(CNC(=O)c2ccccc2NC(=O)c2nsc3ccccc23)ccc1OC,-23.5%,-20.7%,·,-8.0%
CCN1CCN(c2cc(C(C)C)nc3c(-c4ccccc4)c(C)nn23)CC1,?,i,20.2%,3.98µM*
Cc1ccccc1OCCSc1nc2ccc(NC(=O)c3ccccc3)cc2s1,-7.1%,i,·,2.82µM*
Cc1cccc(NC(=O)CN(C)S(=O)(=O)c2ccc3c(c2)c(=O)n(C)c(=O)n3C)c1C,-19.6%,-1.7%,0.9%,12.3%
CCC(Oc1ccccc1)C(=O)NC1CCCCCC1 (configuration not stated),13.4%,-14.4%,0.1%,10µM*
COC(=O)c1c(NC(=O)CSc2nc3ccccc3c(=O)n2Cc2ccco2)sc(C)c1C,6.2%,-21.2%,1.7%,16.5%
COc1cc(NC(=O)CN2C(=O)NC3(CCOc4ccccc43)C2=O)cc(OC)c1 (configuration not stated),-4.8%,-1.8%,6.7%,-24.2%
Oc1ccc(-c2n[nH]c(C(F)(F)F)c2-c2ccccc2)c(O)c1,-9.2%,-79.7%,1.9%,?
S=C(Nc1ccc(Nc2ccccc2)cc1)Nc1ccccn1,?,-31.4%,13.5%,2.24µM*
COc1ccc(CCNC(=O)c2cccc(S(=O)(=O)N3CCCCC3)c2)cc1,-15.8%,-28.5%,2.5%,?
O=[N+]([O-])c1ccc(NN=Cc2cc(Br)ccc2O)nc1,?,-22.5%,10.9%,2.82µM*
O=C(Nc1c(-c2ccccc2)nc2ccccn12)c1ccccc1,5.3%,-13.9%,-2.9%,-1.6%
COC(=O)C1=C(C)NC(C)=C(C(=O)O[C@H]2CCN(Cc3ccccc3)C2)C1c1cccc([N+](=O)[O-])c1 (some centres not stated),·,·,-3.9%,·
COc1ccc(/C=N/Nc2nc(Nc3ccccc3)nc(N3CCCCC3)n2)c(OC)c1,5.01µM*,-24.1%,3.4%,?
CCCCN(c1nc2ccccc2nc1Cl)S(=O)(=O)c1ccc(C)cc1,0.0%,-24.7%,16.2%,10µM*
SMILES,HEK293 tox,PTHR1 ag,GLP-1R agonist,GLP1R inv ag
CCOc1ccc(C(=O)NC(=S)Nc2ccccc2N2CCCCC2)cc1[N+](=O)[O-],?,i,1.2%,?
COc1ccc(C(CNC(=O)c2cc(S(=O)(=O)N3CCCC3)ccc2Cl)N2CCCC2)cc1 (configuration not stated),-4.1%,i,4.6%,-13.1%
O=C(C(c1ccccc1)c1ccccc1)N1CCCc2ccccc21,-8.0%,i,1.4%,5.01µM*
OCC(O)COc1ccc(Cl)cc1 (configuration not stated),·,·,-2.5%,·
O=[N+]([O-])c1ccc(Sc2cccc3cccnc23)c([N+](=O)[O-])c1,3.16µM*,i,-0.4%,?
CN(C)c1ccc(/C=C2\CCCc3c2nc2ccccc2c3C(=O)O)cc1,140.7%,-32.3%,5.4%,39.9%
COc1cccc(C2CCCN2Cc2nc(CCC(C)C)no2)c1 (configuration not stated),15.1%,-19.3%,3.8%,?
CCOc1ccc(C(C(=O)NC2CCCC2)N(CCCO)C(=O)c2ccc(-c3ccccc3)[nH]2)cc1 (configuration not stated),5.2%,-19.1%,-5.7%,12.6µM*
Cc1ccc(-n2c(C)cc(/C=N/NC(=O)CN(c3ccc(C)cc3C)S(C)(=O)=O)c2C)cc1,-17.5%,15.5%,-16.0%,10µM*
CCC(=O)Nc1ccc2c(c1)OC[C@@H](C)N(Cc1cccc(F)c1)C[C@@H](C)[C@@H](OC)CN(C)C2=O,-3.4%,i,·,14.1%
Cc1ccc(NC(=O)CN(C)C(=O)c2ccc(NS(=O)(=O)c3cccc([N+](=O)[O-])c3)cc2)cc1,-9.9%,-12.6%,-1.4%,11.1%
Cc1cc(C)cc(-n2c(C)cc(/C=N/NC(=O)CN(c3c(C)cccc3C)S(C)(=O)=O)c2C)c1,-9.0%,-3.8%[57.5 µM],3.3%,?
COc1ccc(CC2(CO)CCN(CC3=Cc4cc(Cl)ccc4OC3)CC2)cc1,?,-29.2%,15.5%,2.82µM*
O=C(Nc1cccc(C(F)(F)F)c1)Oc1ccc(Cl)c2cccnc12,0.0%,i,-0.7%,12.6µM*
CCOc1ccc(NS(=O)(=O)c2cccc(C(=O)NCC3(N(C)C)CCCCC3)c2)cc1,-10.9%,-1.1%,0.6%,10µM*
CC(C)CCN1C(=O)N(c2ccccc2)C(=O)C1CC(=O)Nc1ccc(Cl)cc1 (configuration not stated),1.5%,i,·,10µM*
O=C(C1COc2ccccc2O1)N1CCN(c2ccccc2O)CC1 (configuration not stated),2.0%,-16.6%,4.2%,-27.7%
CC(C)=C1CCC(C)CC1=NNC(N)=S (configuration not stated),?,-19.7%,5.0%,?
CN(C)c1ccc(NC(=O)CSC2=Nc3ccccc3C3=NC(CCC(=O)NCc4cccs4)C(=O)N23)cc1 (configuration not stated),-0.2%,i,·,5.62µM*
Cc1cccc(OCc2nnc(SCCC(=O)O)n2-c2ccccc2)c1,2.0%,i,-5.4%,9.2%
